From PubChem BioAssay (Tox21) come the findings set out here.

A short description of test [1]: Nuclear factor erythroid 2-related factor 2/antioxidant responsive element (Nrf2/ARE) small molecule agonists: qHTS cell viability counter screen in human keratinocytes (AID 1919968; active means well fitted curve in the direction sought with a large enough effect in the repeat runs; an effect the other way counts as inactive or inconclusive; further: nearly all actives have a fitted effect of over 55% in size; further: potency means the concentration at half of the fitted maximal effect). The procedure, abridged: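 KeratinoSens cells (HaCaT keratinocytes stably carrying an ARE-luciferase reporter) were seeded at 1,500 cells/well and rested 5 h at 37 C/5% CO2. They were then exposed to compounds in DMSO for 23 h. Viability was read by CellTiter-Fluor fluorescence after 1 h.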

Test [2] in a line: Nuclear factor erythroid 2-related factor 2/antioxidant responsive element (Nrf2/ARE) small molecule agonists: luciferase reporter gene qHTS assay in human keratinocytes (AID 1919969). Further: nearly all actives have a fitted effect of over 35% in size.
For test [3], the target named is Gonadotropin-releasing hormone receptor (Homo sapiens) (UniProt P30968). Kind of test: Human gonadotropin-releasing hormone receptor (GnRHR) small molecule agonists, calcium flux assay in GnRHR-HEK293 cells (AID 1920063). Further: nearly all actives have a fitted effect of over 35% in size. The procedure, abridged:
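HEK293 cells stably expressing human GnRHR were plated 18 h at 37 °C, loaded with calcium dye 1 h at 37 °C, then given compound in agonist mode; fluorescence (Ex/Em 480/540) read kinetically for 3 min at 1 s intervals.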

The target in test [4] is KiSS-1 receptor (Homo sapiens) (UniProt Q969F8). Briefly: Human kisspeptin (KISS1R) small molecule agonists, calcium flux assay in KISS1R-HEK293 cells (AID 1920064; active means well fitted curve in the direction sought with a large enough effect in the repeat runs; an effect the other way counts as inactive or inconclusive). The method in brief:
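HEK293 cells stably expressing human KISS1R were plated 18 h at 37 °C, loaded with calcium dye for 1 h at 37 °C, then given compound by pin tool. Fluorescence (Ex/Em 480/540) was read kinetically for 3 min.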

Test [5] in a line: G protein-coupled receptor (GPCR) small molecule agonists, calcium flux assay: HEK293 wild type cell line counter screen (AID 1920065). The method in brief: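 Cells were plated and cultured 18 h at 37 C/5% CO2, then loaded with calcium dye for 1 h at 37 C. Compounds in DMSO were pin-transferred in agonist mode, and fluorescence (Ex/Em 480/540) was read kinetically for 3 min at 1 s intervals.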

The nature of test [6]: p53 small molecule agonists, cell-based qHTS assay with human liver microsomes (AID 1963577).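 Further: p53 response element beta-lactamase reporter cells with liver microsomes plus NADPH.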 The method in brief: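 p53RE-bla cells; 5 h settle, 37 C/5% CO2; cpd + HLM 0.5 mg/mL + NADPH 0.5 mg/mL (final); 16 h 37 C; LiveBLAzer 2 h RT dark; fluorescence readout.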
Test [7] can be described thus: p53 small molecule agonists, cell-based qHTS assay with rat liver microsomes (AID 1963578). The procedure, abridged:
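Rat liver microsome activation: microsomes 0.5 mg/mL, NADPH 0.5 mg/mL final; p53RE-bla cells, 16 h 37 C; LiveBLAzer readout, 2 h RT dark.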

Test [8] can be described thus: p53 small molecule agonists, cell-based qHTS assay with human liver microsomes: qHTS cell viability counter screen (AID 1963579). Further: nearly all actives have a fitted effect of over 45% in size. The procedure, abridged:
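Luminescent CellTiter-Glo read-out, 30 min at room temperature, gauged cytotoxicity in p53RE-bla cells exposed 16 h at 37 C to DMSO-dissolved compounds with metabolic activation by human liver microsomes and NADPH, each 0.5 mg/mL final.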

The nature of test [9]: p53 small molecule agonists, cell-based qHTS assay with rat liver microsomes: qHTS cell viability counter screen (AID 1963580). Further: nearly all actives have a fitted effect of over 45% in size. The procedure, abridged: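 Viability is assessed in parallel with the p53 reporter read: HCT-116 p53RE-bla cells receive compounds plus rat microsomes and NADPH (0.5 mg/mL final apiece), incubate 16 h at 37 C, and then CellTiter-Glo luminescence is recorded.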

Test [10] is described as follows: p53 small molecule agonists, cell-based qHTS assay: qHTS cell viability counter screen (AID 1963581). Further: nearly all actives have a fitted effect of over 45% in size. The method in brief:
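p53RE-bla HCT-116 cells were exposed to compounds for 16 h at 37 C; after the beta-lactamase FRET read in the same wells, CellTiter-Glo was added and luminescence (intracellular ATP) read after 30 min at room temperature.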

Test [11] is described as follows: p53 small molecule agonists, cell-based qHTS assay (AID 1963582; active means well fitted activation curve with a large enough effect in the signal ratio in the repeat runs, not every such curve was filed as active; the % refers to the signal ratio). The procedure, abridged: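 p53RE-bla beta-lactamase reporter cells rested 5 h at 37 C/5% CO2, then received compounds in DMSO by pin transfer and were incubated 16 h at 37 C. LiveBLAzer B/G FRET substrate was loaded for 2 h at room temperature before fluorescence reading.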
Test [12] is described as follows: cAMP Responsive Elements (CRE) small molecule agonists, cell-based qHTS assay (AID 1963590). The procedure, abridged: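 CRE-bla HEK 293T cells in DMEM with 10% dialyzed FBS, NEAA, pyruvate and 25 mM HEPES were plated 18 h at 37 C/5% CO2, then exposed to compounds in DMSO for 3 h before LiveBLAzer B/G FRET substrate addition.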
Test [13] is described as follows: cAMP Responsive Elements (CRE) small molecule antagonists, cell-based qHTS assay (AID 1963591; active means well fitted inhibition curve with a large enough effect in the signal ratio in the repeat runs, not every such curve was filed as active; the % refers to the signal ratio). The procedure, abridged: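 CRE-bla HEK293T cells were plated 18 h at 37 °C/5% CO2, pinned with compound in DMSO, then stimulated with NKH477 at 0.25 uM final for 3 h. LiveBLAzer B/G FRET substrate was added and plates incubated 2 h at room temperature.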
Test [14] has as its target Beta-2 adrenergic receptor (Homo sapiens) (UniProt P07550). Kind of test: Adrenergic beta2 receptor (ADRB2) small molecule antagonists, cell-based qHTS assay (AID 1963592). Further: series mostly up to about 92 µM; nearly all actives have a fitted effect of over 50% in size. The procedure, abridged:
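Cells (CHO, stable ADRB2 overexpression) incubated 18-20hr at 37C; compounds added from DMSO; agonist mix (1nM isoproterenol, 100uM IBMX, 25uM Ro-20-1724) added; 0.5hr RT; d2-cAMP and anti-cAMP-cryptate added; 1hr RT; 665/615 nm read.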

The target is the same in test [15]. Briefly: Adrenergic beta2 receptor (ADRB2) small molecule agonists, cell-based qHTS assay (AID 1963593).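 Further: CHO cells stably overexpressing human ADRB2.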 The method in brief:
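CHO cells stably over-expressing ADRB2 were plated overnight at 37C, then dosed with compounds plus a stimulation mix containing 100uM IBMX and 25uM Ro-20-1724 for 0.5hr at room temperature. cAMP was measured by HTRF competition, 1hr.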

The target of test [16] is D(2) dopamine receptor (Homo sapiens) (UniProt P14416). Kind of test: Dopamine D2 receptor (DRD2) small molecule agonists, cell-based qHTS assay (AID 1963594). Further: nearly all actives have a fitted effect of over 35% in size. The method in brief:
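HEK293 cells stably expressing human DRD2, pre-treated with PDE inhibitor Ro20-1724 (0.1 mM final) and compound 10 min at room temperature, then stimulated with NKH477 (200nM […]) for 30 min. cAMP read by HTRF (665/620 nm).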

Test [17] shares this target. Briefly: Dopamine D2 receptor (DRD2) small molecule antagonists, cell-based qHTS assay (AID 1963595; active means well fitted inhibition curve with a large enough effect in the signal ratio in the repeat runs, with a control signal flat; the % refers to the signal ratio). The method in brief:
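Readout: HTRF cAMP, cAMP-d2 competing with cellular cAMP for anti-cAMP cryptate, read after 1 h. Cells: DRD2-HEK293. Conditions: 0.1 mM Ro20-1724, 12 nM quinpirole, 200 nM NKH477, 30 min RT.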

The target in test [18] is Muscarinic acetylcholine receptor M1 (Homo sapiens) (UniProt P11229). Briefly: Cholinergic receptor muscarinic 1 (CHRM1) small molecule antagonists, cell-based qHTS assay (AID 1963588). Further: nearly all actives have a fitted effect of over 40% in size. The method in brief: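 CHRM1-CHO calcium-flux assay, antagonist mode. Cells were seeded 18 h, dye-loaded 1 h at 37 C and given compound for 5 min at RT, then acetylcholine was added at 50nM. FDSS fluorescence was read 3 min; 15 concentrations, three runs.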

The target is the same in test [19]. Kind of test: Cholinergic receptor muscarinic 1 (CHRM1) small molecule agonists, cell-based qHTS assay (AID 1963589). Further: nearly all actives have a fitted effect of over 35% in size. The method in brief:
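CHO cells stably expressing human CHRM1, seeded 18 h at 37 C/5% CO2, dye-loaded 1 h at 37 C, then given compound in agonist mode; intracellular calcium fluorescence read kinetically at 1 s intervals. Fifteen concentrations, three independent runs.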

Unmarked numbers belong to inactive results. Inconclusive results are not listed. Activity calls are given as the source filed them. Unless noted, the call rests on the fitted dose curve.
On the % scale 0 is the no-effect control and ±100 the full control effect.

D(2) dopamine receptor (Homo sapiens), sequence (P14416 whole entry, looked up): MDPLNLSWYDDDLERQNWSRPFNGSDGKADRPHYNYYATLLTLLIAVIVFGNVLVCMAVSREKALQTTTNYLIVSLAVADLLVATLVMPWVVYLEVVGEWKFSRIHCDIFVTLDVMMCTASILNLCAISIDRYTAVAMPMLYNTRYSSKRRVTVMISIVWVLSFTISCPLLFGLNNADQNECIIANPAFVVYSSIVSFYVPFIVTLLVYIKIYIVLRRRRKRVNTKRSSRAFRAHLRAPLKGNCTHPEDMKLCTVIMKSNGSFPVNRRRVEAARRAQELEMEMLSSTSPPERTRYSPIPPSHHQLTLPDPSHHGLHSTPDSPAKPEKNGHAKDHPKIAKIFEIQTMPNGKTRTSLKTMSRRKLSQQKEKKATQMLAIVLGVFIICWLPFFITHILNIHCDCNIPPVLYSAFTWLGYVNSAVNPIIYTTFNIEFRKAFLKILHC
Beta-2 adrenergic receptor (Homo sapiens), sequence (P07550 whole entry, looked up): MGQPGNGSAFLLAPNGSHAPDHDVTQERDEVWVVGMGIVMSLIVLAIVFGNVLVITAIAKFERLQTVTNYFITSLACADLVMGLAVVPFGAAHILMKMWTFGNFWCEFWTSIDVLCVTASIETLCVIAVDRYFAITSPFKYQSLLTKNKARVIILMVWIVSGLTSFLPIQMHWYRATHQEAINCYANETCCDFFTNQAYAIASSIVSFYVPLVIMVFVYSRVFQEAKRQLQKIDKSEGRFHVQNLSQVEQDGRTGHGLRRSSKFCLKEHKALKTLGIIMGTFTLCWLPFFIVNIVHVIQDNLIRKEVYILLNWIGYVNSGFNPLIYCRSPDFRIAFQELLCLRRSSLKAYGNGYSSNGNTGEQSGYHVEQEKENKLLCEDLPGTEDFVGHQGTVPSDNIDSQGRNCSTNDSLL
KiSS-1 receptor (Homo sapiens), sequence (Q969F8 whole entry, looked up): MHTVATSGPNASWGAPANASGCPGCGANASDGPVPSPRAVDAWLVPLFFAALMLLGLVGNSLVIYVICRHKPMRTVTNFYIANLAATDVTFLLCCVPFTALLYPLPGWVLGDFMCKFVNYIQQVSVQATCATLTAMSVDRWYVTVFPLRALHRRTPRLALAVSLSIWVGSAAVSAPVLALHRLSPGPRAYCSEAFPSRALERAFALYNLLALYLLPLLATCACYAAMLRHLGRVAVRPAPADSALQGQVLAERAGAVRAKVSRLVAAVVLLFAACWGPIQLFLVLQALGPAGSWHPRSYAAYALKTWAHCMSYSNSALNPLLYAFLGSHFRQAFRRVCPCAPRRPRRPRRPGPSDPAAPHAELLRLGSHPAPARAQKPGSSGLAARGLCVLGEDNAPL
Muscarinic acetylcholine receptor M1 (Homo sapiens), sequence (P11229 whole entry, looked up): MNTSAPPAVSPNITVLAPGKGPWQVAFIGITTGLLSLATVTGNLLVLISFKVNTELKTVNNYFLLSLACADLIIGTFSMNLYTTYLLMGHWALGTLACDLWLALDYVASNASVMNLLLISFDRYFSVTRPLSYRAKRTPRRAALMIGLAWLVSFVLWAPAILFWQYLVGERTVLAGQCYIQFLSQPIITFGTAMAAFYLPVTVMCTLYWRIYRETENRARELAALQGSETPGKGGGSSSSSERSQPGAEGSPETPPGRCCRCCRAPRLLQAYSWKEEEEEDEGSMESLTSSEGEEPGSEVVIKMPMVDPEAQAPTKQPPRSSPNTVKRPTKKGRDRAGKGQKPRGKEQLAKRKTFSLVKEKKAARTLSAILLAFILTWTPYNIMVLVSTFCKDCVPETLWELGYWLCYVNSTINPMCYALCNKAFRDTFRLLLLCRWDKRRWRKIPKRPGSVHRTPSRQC
Gonadotropin-releasing hormone receptor (Homo sapiens), sequence (P30968 whole entry, looked up): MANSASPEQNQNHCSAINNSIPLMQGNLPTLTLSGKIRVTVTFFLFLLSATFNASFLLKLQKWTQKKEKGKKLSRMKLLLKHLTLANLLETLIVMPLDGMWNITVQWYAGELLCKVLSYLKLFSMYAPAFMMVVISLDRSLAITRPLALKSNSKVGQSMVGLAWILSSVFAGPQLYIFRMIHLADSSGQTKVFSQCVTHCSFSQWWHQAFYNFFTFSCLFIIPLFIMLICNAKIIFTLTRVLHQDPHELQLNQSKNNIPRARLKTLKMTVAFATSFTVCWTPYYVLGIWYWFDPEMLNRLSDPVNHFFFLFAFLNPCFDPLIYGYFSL

In the case of `Nc1ccc(S(=O)(=O)Nc2ccnn2-c2ccccc2)cc1`, the activity change, negative = cytotoxicity in [1] was 8.64% [at 19 µM]; in test [8] it was 1.97% [at 13.5 µM]; in test [9] it was -1.12% [at 13.5 µM]; in test [10] it was -3.47% [at 13.5 µM]. In addition, the activity, positive = activation in test [2] is 4.54% [at 19 µM]. For the same molecule, in [3], the activity change was -0.562% [at 11.8 µM, active compounds read high]. Also, the activation in [4] is 15% [at 15.8 µM]; in test [5] it was 0.406% [at 11.8 µM]; in test [6], 4.03% [at 13.5 µM]; in test [7] it was 0.115% [at 13.6 µM]; in [11], 1.07% [at 13.5 µM]; in test [12], -0.057% [at 19 µM]. Also, the activation in [16] was -21.6% [at 19 µM]. For the same molecule, the activity change, negative = inhibition is 0.401% [at 18.9 µM] in [13], 0.77% [at 19 µM] in test [14] and 1.2% [at 18.9 µM] in [17]. The Potency entry in test [15] was “inactive”.
Turning to `CC1=NS(=O)(=O)c2cc(Cl)ccc2N1`, the Potency result in test [1], in [2], in test [3], in test [6], in [7] and in test [8] was “inactive” in each case. Moreover, the Potency entry in [9], in test [10], in test [11], in test [12], in test [13] and in [14] was “inactive” throughout. The Potency entry in test [15], in [16] and in [17] was “inactive” throughout. In addition, the result in test [4] and in test [5] was inactive.
Turning to `C[C@@H]1CN(CCCn2c3ccccc3c3ccccc32)C[C@H](C)N1`, in test [1], the Potency is 26.6 µM (active). Further, the Potency result in test [2], in test [3], in test [6], in [7], in [8] and in test [9] was “inactive” throughout. Moreover, the Potency entry in test [10], in test [11], in test [18], in test [19], in test [15] and in test [17] was “inactive” throughout. In addition, the outcome in test [4] and in [5] was inactive.
In the case of `O=C(Oc1ccccc1C(=O)O)c1ccccc1O`, the Potency result in test [1], in test [2], in [3], in test [6], in [7] and in test [8] was “inactive” each time. In addition, the Potency entry in test [9], in test [10], in test [11], in [12], in test [13] and in [14] was “inactive” each time. The Potency result in test [15], in test [16] and in test [17] was “inactive” throughout. Further, the outcome in [4] and in test [5] was inactive.
On to `CCCCCCCCCCCCCCCCOS(=O)(=O)O`, for which the Potency result in [1], in [2], in test [3], in [6], in test [7] and in test [8] was “inactive” in each case. Also, the Potency result in test [9], in [10], in test [11], in test [18], in test [19] and in test [12] was “inactive” in each case. Besides, the Potency result in test [13], in test [14], in test [16] and in [17] was “inactive” in each case. The outcome in [4] and in test [5] was inactive.
Take `CCN(O)CC`: the Potency result in [1], in test [2], in test [3], in test [6], in test [7] and in test [8] was “inactive” each time. Further, the Potency entry in test [9], in [10], in test [11], in test [18], in test [12] and in test [13] was “inactive” each time. Also, the Potency result in test [14], in [15] and in test [16] was “inactive” throughout. Also, the outcome in test [4] and in test [5] was inactive.
On to `NC(N)=NC(=O)Cc1c(Cl)cccc1Cl`, for which the Potency result in test [1], in test [2], in [3], in [6], in test [7] and in test [8] was “inactive” in each case. For the same molecule, the Potency result in [9], in test [10], in [11], in test [12], in test [13] and in [14] was “inactive” each time. For the same molecule, the Potency result in [15] and in [17] was “inactive” throughout. The outcome in [4] and in test [5] was inactive.
